These results are taken from PubChem BioAssay (EPA / NIEHS).

Results filed as inconclusive are left out. Activity calls are given as the source filed them. How the source made its calls: active means hit-call score of the fitted dose curve at least 0.9, where 1 is the maximum; inconclusive means response in the unintended direction; inactive means score below 0.9.

Read-out in the experiment: HMG-CoA synthase (HMGCS2), HMGCS2 (gene 3158)
The experiment can be described thus: CLD_HMGCS2_24hr: CellzDirect (CLD) Gene Expression Assay for HMG-CoA synthase (HMGCS2) at 24 hours (AID 2283691). Here is the method: CLD_24hr is a cell-based, multiplexed-readout assay that uses hepatocyte, a human liver primary cell, with measurements taken at 24 hours after chemical dosing in a 96-well plate.CLD_HMGCS2_24hr is one of 16 assay component(s) measured or calculated from the CLD_24hr assay. It is designed to make measurements of mRNA induction, a form of inducible reporter, as detected with chemiluminescence signals by Quantitative Nuclease Protection Assay (qNPA) technology.Data from the assay component CLD_HMGCS2_24hr was analyzed at the endpoint, CLD_HMGCS2_24hr, in the positive analysis fitting direction relative to DMSO as the negative control and baseline of activity. Using a type of inducible reporter, gain-of-signal activity can be used to understand changes in the reporter gene as they relate to the gene HMGCS2. Furthermore, this assay endpoint can be referred to as a primary readout. To generalize the intended target to other relatable targets, this assay endpoint is annotated to the lyase intended target family, where subfamily is HMG-CoA synthase.
Human hepatocyte cultures were treated daily for two consecutive days with fresh dosing solutions containing appropriate concentrations of the 320 ToxCast chemicals (chemical identities were blinded to CellzDirect and other ToxCast collaborators), vehicle control (0.2% DMSO), and positive control inducers as summarized in Table 1. Due to the large number of treatment groups and chemicals examined, the ToxCast chemicals were divided into two groups (spanning two independent cultures of hepatocytes from separate donor preparations (Hu778: ToxCast plates 1 and 2; Hu776: ToxCast plates 3 and 4). Each preparation of human hepatocyte cultures was treated with respective vehicle control, medium only control, set of six positive controls/reference chemicals for the five hepatic receptor pathways, and a subset of eight of the ToxCast chemicals (indoxacarb, pyrithiobac-sodium, norflurazon, cyhalofop-butyl, methomyl, thiram, acetochlor, and propiconazole). These replicate data, coupled with internal replicates designed within the blinded ToxCast chemical library, provided additional data to evaluate interindividual differences between hepatocyte preparations and their potential impact on chemical profiles.Cell morphology and integrity were evaluated using phase-contrast microscopy as an indicator of hepatocyte cell health (Tyson & Green, 1987). Cultures for each treatment group (i.e., media, vehicle [0.2% DMSO], positive control inducers [multiple concentrations], and the ToxCast chemicals [multiple concentrations]) were observed and cell morphology was assessed relative to vehicle control cultures at each harvest time point (0, 6, 24, or 48 h). […] Images were evaluated at the conclusion of the study to assess changes in cell integrity and account for the effects of chemical exposure on uncharacteristic changes in concentration-dependent gene expression profiles. The results from these determinations of apparent cytotoxicity were annotated (yes/no) alongside the corresponding qNPA data for reference.At the conclusion of each treatment period, hepatocyte cultures (96-well) were washed with 1 volume of HBSS, lysed by addition of 25 ul ArrayPlate lysis buffer (HTG, Tucson, AZ), and 70 ul/well of Denaturation Oil, denatured by incubation at 95C for 10 min, and frozen at approximately -70C until analysis by nuclease protection assay (qNPA) (Roberts et al., 2007). For qNPA analysis, cell lysates were thawed at 50C for approximately 30 min, qNPA probes were added, and samples were incubated at 95C for 10 min to begin the detection process by denaturing the target RNA, dissociating the duplexes and secondary structure hybridization. At the conclusion of the hybridization period, S1 nuclease reagent was added to each sample to digest all nonprotected nucleotides at 50C for 60-90 min. […]
In the case of `Oc1ccc(C(c2ccc(O)cc2)C(Cl)(Cl)Cl)cc1`, the outcome was inactive.
By AC50 is commonly meant the concentration at which the activity in the assay is half-maximal. Turning to `CSC(=O)c1cccc2nnsc12`, the AC50 was 7.33 µM (active).
Turning to `CCOC(=O)NCCOc1ccc(Oc2ccccc2)cc1`, the compound was called inactive.
Same read-out and setting: for `CCSC(=O)N(CC(C)C)CC(C)C` the value was “inactive”; for `COC(=O)c1ccccc1C(=O)O`, “inactive”.
On the same count and under the same terms, with `CCCCOC(=O)[C@@H](C)Oc1ccc(Oc2ccc(C(F)(F)F)cn2)cc1` the entry was “inactive”; with `COc1c(Cl)ccc(Cl)c1C(=O)O`, “inactive”; with `CCCCC(CC)COC(=O)c1ccccc1C(=O)O` (centres undefined), “inactive”.
In the case of `CCOC(=O)C(C)Oc1ccc(Oc2nc3ccc(Cl)cc3o2)cc1` (centres undefined), the compound was classed as inactive.
`N#CSCSc1nc2ccccc2s1`: the outcome was inactive.
In the case of `COC(=O)c1ccccc1S(=O)(=O)NC(=O)Nc1nc(OC(F)F)cc(OC(F)F)n1`, the outcome was inactive.
For the compound `CCCCOC(=O)C(C)Oc1ccc(Oc2ccc(C(F)(F)F)cn2)cc1` (centres undefined), the result was inactive.
For `O=C(O)C1(C(=O)Nc2ccc(Cl)cc2Cl)CC1`, the AC50 is 34.9 µM (active).
As for `CC(C)(c1ccc(O)cc1)c1ccc(O)cc1`, the compound was called inactive.
Same read-out and setting: with `CCCOC(=O)c1ccc(C(=O)OCCC)nc1` the entry was “inactive”.
On the same count and under the same terms, with `CCC(C)OC(=O)N1CCCCC1CCO` (centres undefined) the entry was “inactive”; with `CCOC(=O)C(C)Oc1ccc(Oc2cnc3cc(Cl)ccc3n2)cc1` (centres undefined), “inactive”; with `CCCOC(=O)NCCCN(C)C`, “inactive”.
`C#CCOC(=O)[C@@H](C)Oc1ccc(Oc2ncc(Cl)cc2F)cc1`: the result was inactive.
Take `OB(O)O`: the compound was classed as inactive.
In the case of `COC(=O)c1c(Cl)nn(C)c1S(=O)(=O)NC(=O)Nc1nc(OC)cc(OC)n1`, the outcome was inactive.
For the compound `COC(=O)c1ccc(CNS(C)(=O)=O)cc1S(=O)(=O)NC(=O)Nc1nc(OC)cc(OC)n1`, the compound was classed as inactive.
In the case of `c1ccc(Nc2ccccc2)cc1`, the result was inactive.
Consider `CCOC(=O)COc1cc(-n2ncc(C(F)(F)F)c(C)c2=O)c(F)cc1Cl`, for which the compound was called inactive.
